A short description of assay [1]: NCI Yeast Anticancer Drug Screen. Data for the rad50 strain (AID 155).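 Also: 0% = growth of vehicle-only cultures of the same strain.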 The conditions noted are these: S. cerevisiae rad50 strain growth inhibition, stronger effect = higher value. A digest of the protocol:
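Relative growth inhibition (compound vs vehicle) was measured in yeast with a defined repair-gene alteration.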

Assay [2] is described as follows: NCI Yeast Anticancer Drug Screen. Data for the mec2-1 strain (AID 157). To be noted: S. cerevisiae mec2-1 strain, stronger effect = higher value. The procedure, abridged:
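Each compound was tested on mec2-1 yeast, a strain altered in DNA damage repair or cell cycle control. Growth inhibition is reported relative to vehicle.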

The nature of assay [3]: NCI Yeast Anticancer Drug Screen. Data for the sgs1 mgt1 strain (AID 161).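 Also: 0% = growth of cultures given vehicle only.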 The conditions noted are these: S. cerevisiae sgs1 mgt1 strain, stronger effect = higher value. The procedure, abridged:
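Genetically altered yeast, compound exposure, growth inhibition relative to vehicle.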

Assay [4] is described as follows: NCI Yeast Anticancer Drug Screen. Data for the cln2 rad14 strain (AID 165).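 Also: 0% = growth equal to vehicle treated cultures.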 The conditions noted are these: S. cerevisiae cln2 rad14 strain, stronger effect = higher value. A digest of the protocol:
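Test compounds were added to cln2 rad14 yeast cultures; inhibition of growth was then determined by comparison with vehicle treatment.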

The nature of assay [5]: NCI Yeast Anticancer Drug Screen. Data for the bub3 strain (AID 167). To be noted: S. cerevisiae bub3 mutant strain, stronger effect = higher value. The procedure, abridged: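 Screening used yeast with an engineered genetic alteration affecting cell cycle control. Compound-exposed cultures were compared with vehicle cultures, and reduced growth was taken as inhibition.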
Assay [6] is described as follows: NCI Yeast Anticancer Drug Screen. Data for the mlh1 rad18 strain (AID 175). To be noted: S. cerevisiae mlh1 rad18 strain growth inhibition, stronger effect = higher value. The procedure, abridged: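 Inhibition values reflect reduced growth of mutant yeast versus vehicle-treated controls following compound exposure; the mutations affect DNA damage repair.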
Setting [7] is: at 5.0 µM (retest, dose inferred, filed as 0.5).
Where [8] appears, read: at 50.0 µM (retest, dose inferred, filed as 5.0).

About 79,000 compounds went through this panel and 15% of them were active in at least one assay; those are over-represented in the sample as a whole. Values without a mark were called inactive. Calls of active or inactive are those of the source. Rule as the data show it: active = growth inhibition above about 70%; inactive = the rest.

As for `S=c1[nH]c(-c2ccccc2)cs1`, the growth inhibition is -2% in assay [1] (setting [7]); 77% (active) in assay [1] (setting [8]); 79.5% (active) in assay [1] (at 50.0 µM); 0% in assay [2] (setting [7]); 71% (active) in assay [2] (setting [8]); 85.1% (active) in assay [2] (at 50.0 µM). The growth inhibition was 0% in assay [3] (setting [7]); 83% (active) in assay [3] (setting [8]); 92% (active) in assay [3] (at 50.0 µM); -15% in assay [4] (setting [7]); 73% (active) in assay [4] (setting [8]); 80.2% (active) in assay [4] (at 50.0 µM). For the same compound, the growth inhibition in assay [5] (setting [7]) was -24%; in assay [5] (setting [8]), 89% (active); in assay [5] (at 50.0 µM), 74% (active); in assay [6] (setting [7]), 1%; in assay [6] (setting [8]), 89% (active); in assay [6] (at 50.0 µM), 89.5% (active).
On to `CC1(C)C/C(=N/NC(N)=S)C(=NO)/C(=N\NC(N)=S)C1`, for which the growth inhibition in assay [1] (setting [7]) is 6%; in assay [1] (setting [8]), 60%; in assay [1] (at 50.0 µM), 75% (active); in assay [2] (setting [7]) it was 2%; in assay [2] (setting [8]), 40%; in assay [2] (at 50.0 µM), 62%. Also, the growth inhibition was 9% in assay [3] (setting [7]); 61% in assay [3] (setting [8]); 77.4% (active) in assay [3] (at 50.0 µM); -13% in assay [4] (setting [7]); 27% in assay [4] (setting [8]); 23.4% in assay [4] (at 50.0 µM). In addition, the growth inhibition is 0% in assay [5] (setting [7]); 34% in assay [5] (setting [8]); 76.8% (active) in assay [5] (at 50.0 µM); 2% in assay [6] (setting [7]); 59% in assay [6] (setting [8]); 74.5% (active) in assay [6] (at 50.0 µM).
As to `CCN(CC)CCSCCCNc1cc(OC)cc2cccnc12`, the growth inhibition was -1% in assay [1] (setting [7]); 24% in assay [1] (setting [8]); 67.5% in assay [1] (at 50.0 µM); 6% in assay [2] (setting [7]); 29% in assay [2] (setting [8]); 59.6% in assay [2] (at 50.0 µM). In addition, the growth inhibition is 13% in assay [3] (setting [7]); 54% in assay [3] (setting [8]); 71% (active) in assay [3] (at 50.0 µM); 8% in assay [4] (setting [7]); 32% in assay [4] (setting [8]); 78% (active) in assay [4] (at 50.0 µM). Moreover, the growth inhibition in assay [5] (setting [7]) was 10%; in assay [5] (setting [8]) it was 54%; in assay [5] (at 50.0 µM), 54%; in assay [6] (setting [7]), 7%; in assay [6] (setting [8]) it was 28%; in assay [6] (at 50.0 µM), 65.3%.
Regarding `O=c1cc2cccccc-2cc1O`, the growth inhibition was -132% in assay [1] (setting [7]); 94% (active) in assay [1] (setting [8]); 87.2% (active) in assay [1] (at 50.0 µM); -42% in assay [2] (setting [7]); 95% (active) in assay [2] (setting [8]); 70% (active) in assay [2] (at 50.0 µM). For the same compound, the growth inhibition in assay [3] (setting [7]) is -48%; in assay [3] (setting [8]) it was 96% (active); in assay [3] (at 50.0 µM), 83.5% (active); in assay [4] (setting [7]), -43%; in assay [4] (setting [8]), 89% (active); in assay [4] (at 50.0 µM), 86% (active). For the same compound, the growth inhibition in assay [5] (setting [7]) was -65%; in assay [5] (setting [8]), 95% (active); in assay [5] (at 50.0 µM), 91.5% (active); in assay [6] (setting [7]) it was -130%; in assay [6] (setting [8]) it was 95% (active); in assay [6] (at 50.0 µM), 86.3% (active).
With `CC1(C)CC(=O)C2=C(C1)Nc1ccccc1CC2c1c[nH]c2ccccc12` (configuration not stated), the growth inhibition in assay [1] (setting [7]) is -6%; in assay [1] (setting [8]), 77% (active); in assay [1] (at 50.0 µM) it was -7.2%; in assay [2] (setting [7]), -1%; in assay [2] (setting [8]) it was 85% (active); in assay [2] (at 50.0 µM) it was 3.35%. Besides, the growth inhibition in assay [3] (setting [7]) was -8%; in assay [3] (setting [8]), 68%; in assay [3] (at 50.0 µM) it was 5.35%; in assay [4] (setting [7]), -62%; in assay [4] (setting [8]), 82% (active); in assay [4] (at 50.0 µM) it was 52.2%. Moreover, the growth inhibition in assay [5] (setting [7]) is -4%; in assay [5] (setting [8]), 68%; in assay [5] (at 50.0 µM), 10.8%; in assay [6] (setting [7]), 0%; in assay [6] (setting [8]), 84% (active); in assay [6] (at 50.0 µM), 0%.
`Cn1cnc2[nH]c(Cl)nc(=S)c21`: the growth inhibition in assay [1] (setting [7]) was -1%; in assay [1] (setting [8]), 2%; in assay [1] (at 50.0 µM), 1.05%; in assay [2] (setting [7]) it was 3%; in assay [2] (setting [8]), 0%; in assay [2] (at 50.0 µM) it was -8.25%. Moreover, the growth inhibition is -1% in assay [3] (setting [7]); 0% in assay [3] (setting [8]); -0.65% in assay [3] (at 50.0 µM); -6% in assay [4] (setting [7]); 0% in assay [4] (setting [8]); 81.1% (active) in assay [4] (at 50.0 µM). For the same compound, the growth inhibition was -1% in assay [5] (setting [7]); -4% in assay [5] (setting [8]); 11.9% in assay [5] (at 50.0 µM); -2% in assay [6] (setting [7]); 0% in assay [6] (setting [8]); 15.6% in assay [6] (at 50.0 µM).
For `CC(=O)N=C1N(/C=C2\C(=O)Oc3ccccc3C2=O)C(=O)/C(=C/c2cccc(Cl)c2Cl)N1C`, the growth inhibition in assay [1] (setting [7]) was 5%; in assay [1] (setting [8]) it was 89% (active); in assay [1] (at 50.0 µM), -7.75%; in assay [2] (setting [7]), 12%; in assay [2] (setting [8]), 61%; in assay [2] (at 50.0 µM) it was 0.2%. Besides, the growth inhibition in assay [3] (setting [7]) was -12%; in assay [3] (setting [8]), 8%; in assay [3] (at 50.0 µM) it was 28.2%; in assay [4] (setting [7]), 7%; in assay [4] (setting [8]), 25%; in assay [4] (at 50.0 µM), -21.8%. For the same compound, the growth inhibition was -11% in assay [5] (setting [7]); 17% in assay [5] (setting [8]); -37.5% in assay [5] (at 50.0 µM); 13% in assay [6] (setting [7]); 95% (active) in assay [6] (setting [8]); -22.4% in assay [6] (at 50.0 µM).
Take `C=CC(=O)N1C/C(=C\c2ccc([N+](=O)[O-])cc2)C(=O)/C(=C/c2ccc([N+](=O)[O-])cc2)C1`: the growth inhibition in assay [1] (setting [7]) is 46%; in assay [1] (setting [8]), 96% (active); in assay [1] (at 50.0 µM) it was 28.7%; in assay [2] (setting [7]) it was 33%; in assay [2] (setting [8]), 97% (active); in assay [2] (at 50.0 µM), 51.5%. The growth inhibition in assay [3] (setting [7]) is 39%; in assay [3] (setting [8]), 97% (active); in assay [3] (at 50.0 µM) it was 87.3% (active); in assay [4] (setting [7]), 26%; in assay [4] (setting [8]), 96% (active); in assay [4] (at 50.0 µM), 88% (active). Also, the growth inhibition in assay [5] (setting [7]) is 25%; in assay [5] (setting [8]) it was 96% (active); in assay [5] (at 50.0 µM) it was 83.9% (active); in assay [6] (setting [7]), 58%; in assay [6] (setting [8]), 96% (active); in assay [6] (at 50.0 µM), 81.5% (active).
As for `Nc1ccc(-c2cccc(-c3ccccc3)c2)cc1`, the growth inhibition in assay [1] (setting [7]) was -8%; in assay [1] (setting [8]), 94% (active); in assay [1] (at 50.0 µM) it was 98% (active); in assay [2] (setting [7]) it was -11%; in assay [2] (setting [8]), 94% (active); in assay [2] (at 50.0 µM), 97.7% (active). Further, the growth inhibition in assay [3] (setting [7]) is -11%; in assay [3] (setting [8]) it was 97% (active); in assay [3] (at 50.0 µM), 96.2% (active); in assay [4] (setting [7]), -40%; in assay [4] (setting [8]), 96% (active); in assay [4] (at 50.0 µM), 98.7% (active). The growth inhibition in assay [5] (setting [7]) is -15%; in assay [5] (setting [8]) it was 97% (active); in assay [5] (at 50.0 µM), 98.3% (active); in assay [6] (setting [7]), -27%; in assay [6] (setting [8]) it was 97% (active); in assay [6] (at 50.0 µM), 97.6% (active).
